Inconclusive results are not listed. A number with no mark means an inactive call. The source made the active and inactive calls. Calls follow the shape of the dose curve; as a rule, active = well fitted inhibition curve with a large enough effect; inconclusive = small, poorly fitted or top-dose-only effect; inactive = flat fitted curve, though single readings scatter.
These compounds were tested on MCC-26 (assay: qHTS assay to identify novel small-molecules to repurpose for Merkel cell carcinoma treatment (AID 1296009; also: nearly all actives have a fitted effect of over 60% in size)). Conditions: MCC and control cell lines, CellTiter-Glo viability, 72 h; series mostly up to 46 µM; activity change, negative = cytotoxicity: at the top concentration.
Outline: (§1)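 qHTS format: cells treated with library compounds in DMSO across 8 (NPC) or 11 (MIPE) concentrations. Readout after 72 hr at 37 degree celsius was CellTiter-Glo luminescence.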
% is scaled to controls: 0 for no effect and ±100 for the full control effect; potency is read from the fitted curve at half-maximal effect.

Row | Structure (SMILES) | activity change, negative = cytotoxicity | Potency
1 | CC(Cc1ccccc1)N(C)Cc1ccco1 (stereo unspecified) | 16.9% | –
2 | CCC1(c2ccccc2)C(=O)N(COC)C(=O)N(COC)C1=O | -2.46% | –
3 | C[C@]12CCC(=O)C=C1CC[C@@H]1[C@@H]2CC[C@]2(C)C(=O)CC[C@@H]12 | -17.8% | –
4 | c1ccc2c(c1)sc1ccccc12 | 13.7% | –
5 | CCN[C@@H](C)Cc1cccc(C(F)(F)F)c1 | -5.78% | –
6 | CNC(C)(C)Cc1ccccc1 | 0.36% | –
7 | c1ccc(CN2CCNCC2)cc1 | -15.5% [at 155 µM] | –
8 | O=C(Nc1ccc(Br)cc1)c1cc(Br)cc(Br)c1O | -4.01% | –
9 | COC1CC(=C(c2cccs2)c2cccs2)C[N+](C)(C)C1 (stereo unspecified) | -0.574% | –
10 | CNCC(=O)c1ccc(O)c(O)c1 | -1.74% | –
11 | O=c1[nH]oc2c1CCNC2 | -2.25% | –
12 | c1ccc(N2CCNCC2)cc1 | 8.48% | –
13 | COc1cccc(C(=O)CCN[C@@H](C)[C@H](O)c2ccccc2)c1 | 3.42% | –
14 | CCN(CCO)CCn1c(Cc2ccccc2)nc2c1c(=O)n(C)c(=O)n2C | 8.57% | –
15 | CC(Cc1ccccc1)NCCn1cnc2c1c(=O)n(C)c(=O)n2C (stereo unspecified) | -6.55% [at 92.7 µM] | –
16 | CCC(C)(C)c1ccc(O)cc1 | 4.59% | –
17 | CC(C)=CC1C(C(=O)OCN2C(=O)C3=C(CCCC3)C2=O)C1(C)C (stereo unspecified) | -3.43% | –
18 | C=C(C)[C@H]1CN[C@H](C(=O)O)[C@H]1CC(=O)O | 13.3% | –
19 | CC(C(=O)c1ccccc1)N(C)C (stereo unspecified) | 7.02% | –
20 | CN1C(=O)NC(=O)C(C)(C2=CCCCC2)C1=O (stereo unspecified) | 12.3% | –
21 | CC[N+]1(CC)CCC(OC(=O)C(O)(c2ccccc2)c2ccccc2)C1 (stereo unspecified) | 4% | –
22 | Nc1ccccc1C(=O)O | 8.08% | –
23 | CCN(CC)CCc1c[nH]c2ccccc12 | -18.3% [at 155 µM] | –
24 | CCC1(c2ccc(N)cc2)CCC(=O)NC1=O (stereo unspecified) | – | inactive
25 | CC(=O)NC1CCSC1=O (stereo unspecified) | 4.64% | –
26 | O=C1CN=C(c2ccccc2)c2cc([N+](=O)[O-])ccc2N1 | -5.99% | –
27 | O=P1(N(CCCl)CCCl)NCCCO1 (stereo unspecified) | – | inactive
28 | COC(=O)C(Cl)C(=O)OC | -4.33% | –
29 | O=C(N/N=C/c1ccc([N+](=O)[O-])o1)c1cc([N+](=O)[O-])cc([N+](=O)[O-])c1O | 7.47% | –

Each compound was assayed on MKL-1 in the same assay as above. Conditions: MCC and control cell lines, CellTiter-Glo viability, 72 h; series mostly up to 46 µM; activity change, negative = cytotoxicity: at the top concentration.
Outline: as §1

Row | Structure (SMILES) | activity change, negative = cytotoxicity | Potency
30 | CC(Cc1ccccc1)N(C)Cc1ccco1 (stereo unspecified) | 18.7% | –
31 | CCC1(c2ccccc2)C(=O)N(COC)C(=O)N(COC)C1=O | 1.18% | –
32 | C[C@]12CCC(=O)C=C1CC[C@@H]1[C@@H]2CC[C@]2(C)C(=O)CC[C@@H]12 | -7.17% | –
33 | C[C@](O)(CS(=O)(=O)c1ccc(F)cc1)C(=O)Nc1ccc(C#N)c(C(F)(F)F)c1 | -14.5% | –
34 | c1ccc2c(c1)sc1ccccc12 | 14.4% | –
35 | CCN[C@@H](C)Cc1cccc(C(F)(F)F)c1 | 0.298% | –
36 | CCCOC(=O)c1cncn1C(C)c1ccccc1 (stereo unspecified) | 2.79% | –
37 | CNC(C)(C)Cc1ccccc1 | 7.89% | –
38 | c1ccc(CN2CCNCC2)cc1 | -15.3% [at 155 µM] | –
39 | O=C(Nc1ccc(Br)cc1)c1cc(Br)cc(Br)c1O | 2.21% | –
40 | COC1CC(=C(c2cccs2)c2cccs2)C[N+](C)(C)C1 (stereo unspecified) | – | 21.1 µM (active)
41 | CNCC(=O)c1ccc(O)c(O)c1 | 1.05% | –
42 | O=c1[nH]oc2c1CCNC2 | 5.71% | –
43 | CN1CCC(O)(c2ccc(F)cc2)C(C(=O)c2ccc(F)cc2)C1 (stereo unspecified) | 1.15% | –
44 | CCC(C)C(C)(COC(N)=O)COC(N)=O (stereo unspecified) | 3.97% | –
45 | c1ccc(N2CCNCC2)cc1 | 5.77% | –
46 | NC1=NC(=O)C(c2ccccc2)O1 (stereo unspecified) | 6.18% | –
47 | CCN(CCO)CCn1c(Cc2ccccc2)nc2c1c(=O)n(C)c(=O)n2C | 17.8% | –
48 | CCN[C@H](C)Cc1cccc(C(F)(F)F)c1 | -8.61% [at 92.7 µM] | –

Row | Structure (SMILES) | activity change, negative = cytotoxicity | Potency
49 | CC(Cc1ccccc1)NCCn1cnc2c1c(=O)n(C)c(=O)n2C (stereo unspecified) | -18.9% [at 92.7 µM] | –
50 | C[C@]12CCC(=O)C=C1CC[C@@H]1[C@@H]2CC[C@@]2(C)[C@H]1CC[C@]2(C)O | -15.7% | –
51 | NCCc1ccc(O)cc1 | -6.34% | –
52 | CCC(C)(C)c1ccc(O)cc1 | 2.74% | –
53 | CC(C)=CC1C(C(=O)OCN2C(=O)C3=C(CCCC3)C2=O)C1(C)C (stereo unspecified) | -17.8% | –
54 | C=C(C)[C@H]1CN[C@H](C(=O)O)[C@H]1CC(=O)O | 5.8% | –
55 | CC(C(=O)c1ccccc1)N(C)C (stereo unspecified) | 1.84% | –
56 | CN1C(=O)NC(=O)C(C)(C2=CCCCC2)C1=O (stereo unspecified) | 10.7% | –
57 | CC[N+]1(CC)CCC(OC(=O)C(O)(c2ccccc2)c2ccccc2)C1 (stereo unspecified) | -1.86% | –
58 | Nc1ccccc1C(=O)O | 11.8% | –
59 | CCN(CC)CCc1c[nH]c2ccccc12 | -14.8% [at 155 µM] | –
60 | CCC1(c2ccc(N)cc2)CCC(=O)NC1=O (stereo unspecified) | – | inactive
61 | O=C(CCCN1CCC2(CC1)C(=O)NCN2c1ccccc1)c1ccc(F)cc1 | -12.2% | –
62 | CC(=O)NC1CCSC1=O (stereo unspecified) | 0.671% | –
63 | O=C1CN=C(c2ccccc2)c2cc([N+](=O)[O-])ccc2N1 | -22.3% | –
64 | O=P1(N(CCCl)CCCl)NCCCO1 (stereo unspecified) | – | inactive
65 | COC(=O)C(Cl)C(=O)OC | -1.41% | –
66 | O=C(N/N=C/c1ccc([N+](=O)[O-])o1)c1cc([N+](=O)[O-])cc([N+](=O)[O-])c1O | -2.99% | –
67 | CC1(C)C(C=C(Cl)Cl)C1C(=O)OC(C#N)c1cccc(Oc2ccccc2)c1 (stereo unspecified) | 5.04% | –

What follows are compounds tested on MKL-2 in the same assay as above. Conditions: MCC and control cell lines, CellTiter-Glo viability, 72 h; series mostly up to 46 µM; activity change, negative = cytotoxicity: at the top concentration.
Outline: as §1

Row | Structure (SMILES) | activity change, negative = cytotoxicity | Potency
68 | CC(Cc1ccccc1)N(C)Cc1ccco1 (stereo unspecified) | 4.5% | –
69 | CCC1(c2ccccc2)C(=O)N(COC)C(=O)N(COC)C1=O | 11.9% | –
70 | C[C@]12CCC(=O)C=C1CC[C@@H]1[C@@H]2CC[C@]2(C)C(=O)CC[C@@H]12 | -16.7% | –
71 | C[C@](O)(CS(=O)(=O)c1ccc(F)cc1)C(=O)Nc1ccc(C#N)c(C(F)(F)F)c1 | – | 23.5 µM (active)
72 | c1ccc2c(c1)sc1ccccc12 | 8.66% | –
73 | CCN[C@@H](C)Cc1cccc(C(F)(F)F)c1 | 4.67% | –
74 | CCCOC(=O)c1cncn1C(C)c1ccccc1 (stereo unspecified) | 11.9% | –
75 | CNC(C)(C)Cc1ccccc1 | 10.7% | –
76 | c1ccc(CN2CCNCC2)cc1 | 10.1% [at 155 µM] | –
77 | O=C(Nc1ccc(Br)cc1)c1cc(Br)cc(Br)c1O | 1.63% | –
78 | COC1CC(=C(c2cccs2)c2cccs2)C[N+](C)(C)C1 (stereo unspecified) | – | 7.5 µM (active)
79 | CNCC(=O)c1ccc(O)c(O)c1 | 2.81% | –
80 | O=c1[nH]oc2c1CCNC2 | 3.51% | –
81 | CCC(C)C(C)(COC(N)=O)COC(N)=O (stereo unspecified) | 17.7% | –
82 | c1ccc(N2CCNCC2)cc1 | 10.6% | –
83 | COc1cccc(C(=O)CCN[C@@H](C)[C@H](O)c2ccccc2)c1 | – | 15 µM (active)
84 | NC1=NC(=O)C(c2ccccc2)O1 (stereo unspecified) | 7.56% | –

Row | Structure (SMILES) | activity change, negative = cytotoxicity | Potency
85 | CCN(CCO)CCn1c(Cc2ccccc2)nc2c1c(=O)n(C)c(=O)n2C | 21.9% | –
86 | CCN[C@H](C)Cc1cccc(C(F)(F)F)c1 | 7.17% [at 92.7 µM] | –
87 | CC(Cc1ccccc1)NCCn1cnc2c1c(=O)n(C)c(=O)n2C (stereo unspecified) | -2.24% [at 92.7 µM] | –
88 | CCC(C)(C)c1ccc(O)cc1 | 21.1% | –
89 | CC(C)=CC1C(C(=O)OCN2C(=O)C3=C(CCCC3)C2=O)C1(C)C (stereo unspecified) | -32% | –
90 | C=C(C)[C@H]1CN[C@H](C(=O)O)[C@H]1CC(=O)O | 1.48% | –
91 | CC(C(=O)c1ccccc1)N(C)C (stereo unspecified) | -16.4% | –
92 | CN1C(=O)NC(=O)C(C)(C2=CCCCC2)C1=O (stereo unspecified) | 2.05% | –
93 | CC[N+]1(CC)CCC(OC(=O)C(O)(c2ccccc2)c2ccccc2)C1 (stereo unspecified) | 0.689% | –
94 | Nc1ccccc1C(=O)O | 15.5% | –
95 | CCN(CC)CCc1c[nH]c2ccccc12 | -23.2% [at 155 µM] | –
96 | CCC1(c2ccc(N)cc2)CCC(=O)NC1=O (stereo unspecified) | – | inactive
97 | O=C(CCCN1CCC2(CC1)C(=O)NCN2c1ccccc1)c1ccc(F)cc1 | 1.05% | –
98 | O=C1CN=C(c2ccccc2)c2cc([N+](=O)[O-])ccc2N1 | -5.18% | –
99 | O=P1(N(CCCl)CCCl)NCCCO1 (stereo unspecified) | – | inactive
100 | COC(=O)C(Cl)C(=O)OC | 3.73% | –
101 | CC1(C)C(C=C(Cl)Cl)C1C(=O)OC(C#N)c1cccc(Oc2ccccc2)c1 (stereo unspecified) | 2.96% | –

Source: PubChem BioAssay (NCATS)
